HCMV antiviral: inhibitors of human cytomegalovirus. HFF cells, HCMV-luciferase reporter, 72 h; stronger effect = lower value. activity change, negative = inhibition, % at 57.5 µM. 4.5% of 410,000 active. AID 1259415; in the data active = activity change below about -60%; inconclusive = no clear call, values can overlap the other calls; inactive = above about -39%
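Screen run at 2 compound doses on HFFs infected with reporter HCMV, MOI 1 PFU/cell. Luciferase activity from cell lysates at 72 h post infection gave inhibition relative to buffer-only and Salinomycin wells.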
FMDV inh: foot and mouth disease virus antiviral activity; AID 1159524; 1.2% of 410,000 active; Potency, µM (highest dose often 57.9 µM), for the others: top-dose activity change, negative = inhibition, most hits filed as inhibitors; FMDV antiviral cell-based qHTS; calls by dose curve; tested in HEK293T cells; note: read-out not given here; potency is the fitted concentration of half-maximal effect; nearly all actives have a fitted effect of over 45% in size
Lassa entry inh: Lassa virus entry inhibition | Lassa virus pseudotype entry inhibition, cell reporter | Potency, µM (series often up to 37.9 µM), inactives show at the top dose activity change, negative = inhibition, most hits filed as inhibitors | 1.2% of 300,000 active; calls by dose curve; tested in HEK293 cells; note: potency is the fitted concentration of half-maximal effect; nearly all actives have a fitted effect of over 50% in size
Marburg entry inh: blocks Marburg virus binding to or entry into cells | Marburg virus pseudotyped entry inhibition, cell reporter | Potency, µM (top dose mostly 37.8 µM), for inactives: at the highest dose activity change, negative = inhibition, actives largely listed as inhibitors | 1.8% of 300,000 active; calls by dose curve; tested in HEK293 cells; note: potency is the fitted concentration of half-maximal effect
An asterisk follows results filed as active; ? = inconclusive; . = no result given; + = active, no number; ! = not confirmed by another sample; [ ] = dose if it differs, or a comment. Most compounds without a hit are left out; they make up all but 6.2% or so of the library. % is set by controls: 0 for no effect and ±100 for the full control effect.

SMILES	HCMV antiviral	FMDV inh	Lassa entry inh	Marburg entry inh
Cc1cccc(OCCN2CSC(=S)N(C)C2)c1	-2	-24%	-15%	-27%
CCn1ncc(C2=NOC(C(=O)NCc3ccc(OC)cc3)C2)c1C (stereo not given)	-18	-18%	-25%	?
COC(=O)Cc1[nH]nc2c1C1(C(=O)N(Cc3ccccc3)c3ccccc31)C(C#N)=C(N)O2 (stereo not given)	33	-8%	-22%	1%
CN(Cc1ccc2ccccc2c1)C(=O)c1ccc(C(F)(F)F)cc1	-62*	-5%	20%[46.1 µM]	2%[46.1 µM]
O=C(CCS(=O)(=O)c1nc(-c2ccc3c(c2)OCO3)cc(C(F)(F)F)n1)Nc1ccc(F)cc1F	40	?	12%[46.1 µM]	?
C[C@]12CCC(=O)C=C1CC[C@@H]1[C@@H]2CC[C@@]2(C)[C@H]1CC[C@]2(C)O	-19	?	.	.
CCn1c(=O)c(C(C)=O)nc2ccccc21	-66*	-18%	-5%	12%
Cc1ccc(NC(=O)CCCn2nc(C)c3sc4ccccc4c3c2=O)c(Cl)c1	8	0%	14%[46.1 µM]	?
COC(=O)C1=C(c2ccccc2)c2ccccc2S(=O)(=O)N1CC(=O)Nc1ccc(F)c(F)c1	-30	-13%	11µM*	?
CCn1c2ccccc2c2cc(NC(=O)COc3ccc(OC)cc3)ccc21	-27	-19%	-12%	?
Cc1nn2cc(-c3ccccc3)nc2s1	57	.	?	?
CCOC(=O)[C@]12Cc3cc(C)ccc3[C@H]1N(C)C(=O)c1ccccc12	34	-30%	.	.
COc1ccc(CCNc2nc3cc(OC)c(OC)cc3c3nc(-c4ccccc4)nn23)cc1OC	-14	4.5µM*	.	12%[46.1 µM]
Cc1cccc(Cn2c(=O)n(CC3CCC(C(=O)N4CCC(C)CC4)CC3)c(=O)c3sccc32)c1 (stereo not given)	-3	32µM*	?	.
Cc1cc(C(=O)CSc2nnc(-c3ccco3)o2)c(C)n1Cc1ccco1	-34	-23%	1%	-18%
O=C(CCCCCn1c(=S)[nH]c2ccc(N3CCOCC3)cc2c1=O)NCc1ccccc1	-30	-13%	-7%	6%
COc1ccc(/C=C2/SC(=O)N(CCC(=O)Nc3ccccc3)C2=O)cc1OC	-64*	-27%	.	-1%
Cc1cccc(N2CCN(C(=O)Cn3ncc4c([nH]c5ccccc54)c3=O)CC2C)c1 (stereo not given)	16	-21%	-3%[46.1 µM]	.
C=C(C[C@@]1(C(=O)OC)C=C[C@@H](C)[C@H](c2ccccc2Br)N1C(=O)C(F)(F)F)c1ccccc1	.	.	.	-14%[14.2 µM]
CCCc1cc(C(=O)Nc2cccnc2Cl)no1	-1	64%	11%	?
Cc1cc(C(=O)CN2C(=O)c3ccccc3S2(=O)=O)c(C)n1C(C)C	+	?	2µM*	0.5µM*
COc1ccc(CN2CCOc3ccc(CN4CCC(O)(c5cccnc5)CC4)cc3C2)cc1OC	.	-28%	.	.
O=C(Cn1c(=O)nc(-c2ccccc2)c2ccccc21)NCc1ccc(Cl)cc1	-94*	-9%	?	.
Cn1c(C(=O)NCc2ccccc2F)cc2oc3ccccc3c21	-63*	25%	.	?
O=C(CCCCCn1c(=S)[nH]c2cc3c(cc2c1=O)OCO3)NCCc1ccccc1	61	3%	.	.
SMILES	HCMV antiviral	FMDV inh	Lassa entry inh	Marburg entry inh
CCCSc1nnc(NC(=O)Nc2ccccc2)s1	-99*	6%	12%	-23%
N#Cc1c(Nc2ccccc2)sc(C(=O)c2ccccc2)c1N	-28	-9%	-26%	1%
CC(=O)c1cn(C)c(=O)c2ccccc12	53	4%	.	.
O=Cc1cn(-c2ccccc2)nc1-c1ccc(F)cc1	-3	24%	.	.
Cn1c(/C=C/c2ccc(Cl)cc2)c([N+](=O)[O-])c(=O)n(C)c1=O	-98*	18µM*	.	.
CCOC(=O)c1c(Nc2ccc(OC)cc2)n[nH]c1C	97	.	.	.
Cc1ccc2nc(Cl)c(C3CC(c4cccs4)=NN3S(C)(=O)=O)cc2c1 (stereo not given)	-60*	42%	-2%	17%
Cc1c(C(=O)N(C)c2cccc(C(F)(F)F)c2)sc2nc3n(c(=O)c12)CCCCC3	-76*	-27%	4%[46.1 µM]	.
COc1cc2c(=O)n(Cc3ccccc3)c(=O)n(CC(=O)Nc3cc(C(F)(F)F)ccc3Cl)c2cc1OC	10	-20%	8%[46.1 µM]	10%[46.1 µM]
CCc1cccc(NC(=O)c2oc3ccc4c(c3c2C)C(=O)CC(C)(C)O4)c1	-60*	?	-1%[46.1 µM]	.
CCN(CC)c1sc(S(=O)(=O)c2ccccc2)nc1S(=O)(=O)c1ccc(C)cc1	-73*	36%	?	?
CN(C)CC(CCC(CN(C)C)C(=O)c1ccccc1)C(=O)c1ccccc1 (stereo not given)	.	28µM*	-31%	13µM*
Cn1nnnc1SCCCNCc1ccc(-c2ccc(F)c(Cl)c2)o1	-10	8%	-18%[46.1 µM]	?
Cc1ccc(C#N)c(SCc2ccccc2[N+](=O)[O-])n1	?	0%	-3%	1%
COC(=O)c1ccc(COc2ccc3c(c2)CCC3)o1	116	25%	?	?
CCCC[C@@H](CNC)NC[C@H](NCCCCC1CCCCC1)C(C)C	-99*	-8%	.	.
O=C(c1ccc2c(c1)N(Cc1ccc(Cl)cc1)C(=O)c1ccccc1S2(=O)=O)N1CCN(Cc2ccccc2)CC1	8	1%	?	?
CC(=O)Nc1cccc(Oc2nc(NC(C)C)nc3cc(-c4ccccc4)sc23)c1	-11	28%	.	.
NC(=O)c1ccc(N2CCN(S(=O)(=O)c3ccccc3)CC2)c([N+](=O)[O-])c1	-90*	16µM*	2µM*	-27%[46.1 µM]
COc1cc(CC(NC(C)=O)C(=O)NC2CCN(S(=O)(=O)c3ccc(NC(C)=O)cc3)CC2)cc(OC)c1 (stereo not given)	-72*	0%	.	11%[46.1 µM]
CCC(CC)C1C(C#N)=C(N)Oc2n[nH]c(C)c21 (stereo not given)	-24	35µM*	-19%	?
O=C(/C=C/c1ccc(Br)cc1)NCc1cccs1	-61*	20%	2.6µM*	33%
CCN(CC)C(=O)c1nn(Cc2ccccc2)c(=O)c2ccccc12	16	-19%	.	.
NC(=Nc1ccc(N)cc1)C(N)=Nc1ccc(N)cc1	-65*	-21%	26%[46.1 µM]	?
CCc1nnc(N/N=C/c2c(C)[nH]c3ccccc23)n1N	-90*	12%	.	-26%[46.1 µM]
SMILES	HCMV antiviral	FMDV inh	Lassa entry inh	Marburg entry inh
O=[N+]([O-])c1cccc(-c2nc3ccc([N+](=O)[O-])cc3[nH]2)c1	11	-6%	-9%	?
CCC(C)NC(=O)C1CCC(=O)N(c2ccc3c(c2)OCO3)C1c1ccc(OC)cc1 (stereo not given)	-62*	-16%	.	.
N#CC1=C(SCC(=O)NC2CC2)NC(=O)C(C#N)C12CCCCC2 (stereo not given)	-8	-2%	10%	21%
O=C(Nc1cccc(Cl)c1)c1csc(COCCO)n1	28	35%	.	.
Cc1c(C(=O)c2ccc(F)cc2)c2ccccn2c1CCc1ccccn1	-16	40µM*	8%[46.1 µM]	?
CN1C(=O)NC(=O)/C(=C/c2ccc([N+](=O)[O-])s2)C1=O	68	?	-10%[46.1 µM]	0%[46.1 µM]
COc1ccccc1NC(=O)COc1ccc(-c2nn(C)c(=O)c3ccccc23)cc1	50	18µM*	-7%[46.1 µM]	-3%[46.1 µM]
CN(C)S(=O)(=O)c1ccc(Cl)c(NC(=O)C2CCN(S(=O)(=O)c3cccs3)CC2)c1	-66*	?	.	.
C=CCn1c(SCC(=O)c2cccs2)nc2sc(CC)cc2c1=O	?	20µM*	?	?
O=C(NCCc1cccnc1)c1cnn(-c2ncc3c(n2)-c2ccccc2CC3)c1C1CC1	.	7%	.	.
CCN1CCN(C(=O)Cn2c(-c3cccs3)cc3cc(Cl)ccc32)CC1	-30	-16%	-9%[46.1 µM]	.

Screens deposited in PubChem BioAssay by National Center for Advancing Translational Sciences (NCATS).
